Results: PubChem BioAssay (NCI)
This is part of a sample that, as a whole, favours compounds with a hit. Of some 83,000 tested, about 20% had one in any assay.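 48-hour exposure, single concentration, 96-well plates; percent growth endpoint where 0 means no net growth. Active: below 10.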 Unmarked numbers belong to inactive results. Activity calls are given as the source filed them.

System: NCI-H226 lung
Assay: NCI-60 one-dose screen, 48 h (100 = growth as untreated, 0 = no growth, -100 = all killed)
Conditions: 10 µM unless noted

For `C=C1C(=O)O[C@H]2[C@H]1CC/C(COC(=O)C(=O)c1c[nH]c3ccccc13)=C\CC[C@@]1(C)O[C@@H]21`, the growth was -61.6% (active).
For `CCCCCCCCCOc1c(OC)cc(C2CC(=O)Nc3c2c(C)nn3-c2nc3ccccc3[nH]2)cc1OC` (centres undefined), the growth was -61.6% (active).
In the case of `N#C/C(=C/C=C/c1cccc(Cl)c1)S(=O)c1ccccc1` (centres undefined), the growth is reported as -33% (active).

Point of comparison: `NC(=S)Nc1cccc(O)c1`, growth 96.9%. Against it:
- S=C(c1ccc2c(c1)OCO2)N1CCN(c2ccccc2Cl)CC1 — lower, 87.9%
- CC(C)(C)CC(C)(C)Nc1c(-c2ccncc2)nc2cnccn12 — lower, 90.3%
- COCCN(C(=O)c1ccc(F)cc1F)c1c(N)n(Cc2ccccc2)c(=O)[nH]c1=O — lower, 94.7%
- Cc1ccc(N(C(=O)CCc2c[nH]c3ccccc23)[C@H](C(=O)Nc2ccc(Cl)cc2)c2cccc([N+](=O)[O-])c2)cc1 — lower, 74.9%
- COC(=O)c1c2c(c(C)[n+]([O-])c1C)C(=O)C(NCc1ccc(F)cc1)=CC2=O — lower, 81.6%
- COc1ccc(Cl)cc1NC(=O)C(Br)C(Br)C(=O)O (centres undefined) — lower, 70.9%
- O=C1Nc2ccccc2/C1=C/c1cn(C(=O)c2c(Cl)cccc2Cl)c2ccccc12 — lower, 48.2%
- COC(=O)/C=C1\S/C(=N\NS(=O)(=O)c2ccc(C)cc2)N(c2ccccc2)C1=O — higher, 97.8%
- CCCCCCCC/C=C\CCCCCCCCOc1ccccc1CC(=O)NCC[N+](C)(C)C — lower, 52.3%
- CCCCCS(=O)(=O)Nc1ccc(C(=O)O)cc1 — higher, 98.9%
- C=C1C(=O)O[C@H]2[C@H]1CC/C(CNC(=O)/C=C/c1ccc(Cl)cc1Cl)=C\CC[C@@]1(C)O[C@@H]21 — lower, 64.2%
- NNC(=O)c1nc(N)n(-c2ccc(S(N)(=O)=O)cc2)n1 — higher, 98.7%
- C(=N\Nc1ncc(-c2cc3cc4c(cc3o2)OCO4)s1)/c1ccco1 — lower, 58.4%
- O=C(/C=C/c1cccc(O)c1)c1cccc(-n2cc(-c3ccc4ccccc4c3)[nH]c2=O)c1 — lower, 88.9%
- COc1cc(Cn2ncc3ccc(NC(=O)c4cc5ccccc5oc4=N)cc32)cc(OC)c1OC — lower, 88.6%
- O=C(CC(SCc1ccccc1)c1ccccc1)c1ccccc1 (centres undefined) — lower, 87.6%
- CCOc1ccccc1-c1cc(-c2cccs2)c(C#N)c(=O)[nH]1 — lower, 90.9%
- N#CC1=C(NC=O)Oc2c(ccc3ccccc23)C1c1ccccc1 (centres undefined) — lower, 62.6%
- COc1cc(C2CC(c3cc(OC)c(OCCCOc4ccc(-n5c(/C=C/c6ccccc6)nc6ccccc6c5=O)cc4)c(OC)c3)=NO2)cc(OC)c1OC (centres undefined) — higher, 110%
- O=C1Nc2ccc(F)cc2C12Nc1cc(Cl)ccc1S2 (centres undefined) — higher, 108%
- CCN(CC)CCN1C(=O)c2c(c(C)c3c(oc4cc(O)ccc43)c2C)C1=O — lower, 29.2%
- O=C(O)c1ccc2c(c1Cl)C(=O)c1ccccc1C2=O — higher, 103%
- CN(c1ccccc1)c1ccc2c(c1)OCCC21CC1Nc1cnccc1C(=O)O (centres undefined) — lower, 63.9%
- CC1O[C@@H](OC2[C@H](OC(=O)/C=C/c3ccc(O)c(O)c3)C(COC3O[C@H](C)C(O)C(O)[C@@H]3O)O[C@@H](OCCc3ccc(O)c(O)c3)[C@H]2O)[C@@H](O)C(O)[C@H]1O (some centres undefined) — higher, 112%
- O=C(CSc1nnc(-c2ccc(NC(=O)c3cccnc3)cc2)o1)Nc1cccc(Br)c1 — higher, 97.7%
- CCN1C(=O)N(CC)C2Nn3c(s/c(=C\c4ccc(Cl)cc4Cl)c3=O)=NC21 (centres undefined) — higher, 98.2%
- COc1ccc(/C=N/C2=C(C#N)C(c3ccc(OC)cc3)c3ccc4ccccc4c3O2)cc1 (centres undefined) — lower, 74.5%
- CCOC(=O)C/C(C)=N\NC(=O)c1ccncc1 — higher, 112%
- COC(=O)[C@H](CSC)N(C)C(=O)[C@@H]1CSSC[C@@H](NC(=O)c2nc3ccccc3cc2O)C(=O)NCC(=O)N1C — lower, 87.5%
- COc1ccc2[nH]c(O)c(C(=Nc3ccc(N(C)C(=O)CN4CCN(C)CC4)cc3)c3ccccc3)c2c1 — lower, 29%
- O=[N+]([O-])c1ccc(N2c3ccncc3Sc3ccncc32)cc1 — higher, 105%
- COc1ccc(CNC(=O)C(O)C(Cc2ccccc2)NC(=O)c2[nH]c3ccccc3c(=O)c2C)cc1OC (centres undefined) — higher, 98.1%
- COC(=O)[C@]12CC[C@@H](C)[C@H](C)[C@@H]1C1=CC[C@@H]3[C@@]4(C)C(C=O)=C[C@@](C)(COC(C)=O)C4=CC[C@@]3(C)[C@]1(C)CC2 — lower, 11.2%

System: NCI-H322M lung
Assay: as above
Conditions: 10 µM unless noted

Point of comparison: `O=C(CC(SCc1ccccc1)c1ccccc1)c1ccccc1` (centres undefined), growth 97.1%. Against it:
- C=C1C(=O)O[C@H]2[C@H]1CC/C(COC(=O)C(=O)c1c[nH]c3ccccc13)=C\CC[C@@]1(C)O[C@@H]21 — lower, 24.6%
- S=C(c1ccc2c(c1)OCO2)N1CCN(c2ccccc2Cl)CC1 — higher, 103%
- CC(C)(C)CC(C)(C)Nc1c(-c2ccncc2)nc2cnccn12 — higher, 103%
- COCCN(C(=O)c1ccc(F)cc1F)c1c(N)n(Cc2ccccc2)c(=O)[nH]c1=O — higher, 99.8%
- Cc1ccc(N(C(=O)CCc2c[nH]c3ccccc23)[C@H](C(=O)Nc2ccc(Cl)cc2)c2cccc([N+](=O)[O-])c2)cc1 — lower, 79.1%
- COC(=O)c1c2c(c(C)[n+]([O-])c1C)C(=O)C(NCc1ccc(F)cc1)=CC2=O — lower, 15.9%
- COc1ccc(Cl)cc1NC(=O)C(Br)C(Br)C(=O)O (centres undefined) — lower, 61.5%
- O=C1Nc2ccccc2/C1=C/c1cn(C(=O)c2c(Cl)cccc2Cl)c2ccccc12 — lower, 90.4%
- COC(=O)/C=C1\S/C(=N\NS(=O)(=O)c2ccc(C)cc2)N(c2ccccc2)C1=O — higher, 99.6%
- CCCCCCCC/C=C\CCCCCCCCOc1ccccc1CC(=O)NCC[N+](C)(C)C — lower, 96.6%
- NC(=S)Nc1cccc(O)c1 — lower, 88.9%
- CCCCCS(=O)(=O)Nc1ccc(C(=O)O)cc1 — higher, 97.3%
- C=C1C(=O)O[C@H]2[C@H]1CC/C(CNC(=O)/C=C/c1ccc(Cl)cc1Cl)=C\CC[C@@]1(C)O[C@@H]21 — lower, 73.9%
- NNC(=O)c1nc(N)n(-c2ccc(S(N)(=O)=O)cc2)n1 — higher, 97.3%
- C(=N\Nc1ncc(-c2cc3cc4c(cc3o2)OCO4)s1)/c1ccco1 — lower, 77.3%
- COc1cc(Cn2ncc3ccc(NC(=O)c4cc5ccccc5oc4=N)cc32)cc(OC)c1OC — lower, 89.6%
- CCOc1ccccc1-c1cc(-c2cccs2)c(C#N)c(=O)[nH]1 — lower, 83.9%
- N#CC1=C(NC=O)Oc2c(ccc3ccccc23)C1c1ccccc1 (centres undefined) — lower, 75.4%
- COc1cc(C2CC(c3cc(OC)c(OCCCOc4ccc(-n5c(/C=C/c6ccccc6)nc6ccccc6c5=O)cc4)c(OC)c3)=NO2)cc(OC)c1OC (centres undefined) — higher, 123%
- O=C1Nc2ccc(F)cc2C12Nc1cc(Cl)ccc1S2 (centres undefined) — lower, 84.6%
- CCN(CC)CCN1C(=O)c2c(c(C)c3c(oc4cc(O)ccc43)c2C)C1=O — lower, 89.1%
- O=C(O)c1ccc2c(c1Cl)C(=O)c1ccccc1C2=O — higher, 102%
- CN(c1ccccc1)c1ccc2c(c1)OCCC21CC1Nc1cnccc1C(=O)O (centres undefined) — lower, 87.5%
- CC1O[C@@H](OC2[C@H](OC(=O)/C=C/c3ccc(O)c(O)c3)C(COC3O[C@H](C)C(O)C(O)[C@@H]3O)O[C@@H](OCCc3ccc(O)c(O)c3)[C@H]2O)[C@@H](O)C(O)[C@H]1O (some centres undefined) — lower, 89.4%
- O=C(CSc1nnc(-c2ccc(NC(=O)c3cccnc3)cc2)o1)Nc1cccc(Br)c1 — higher, 97.2%
- CCN1C(=O)N(CC)C2Nn3c(s/c(=C\c4ccc(Cl)cc4Cl)c3=O)=NC21 (centres undefined) — lower, 65.5%
- COc1ccc(/C=N/C2=C(C#N)C(c3ccc(OC)cc3)c3ccc4ccccc4c3O2)cc1 (centres undefined) — higher, 97.6%
- CCOC(=O)C/C(C)=N\NC(=O)c1ccncc1 — lower, 90.6%
- COC(=O)[C@H](CSC)N(C)C(=O)[C@@H]1CSSC[C@@H](NC(=O)c2nc3ccccc3cc2O)C(=O)NCC(=O)N1C — higher, 100%
- COc1ccc2[nH]c(O)c(C(=Nc3ccc(N(C)C(=O)CN4CCN(C)CC4)cc3)c3ccccc3)c2c1 — lower, 61.1%
- O=[N+]([O-])c1ccc(N2c3ccncc3Sc3ccncc32)cc1 — higher, 105%
- COc1ccc(CNC(=O)C(O)C(Cc2ccccc2)NC(=O)c2[nH]c3ccccc3c(=O)c2C)cc1OC (centres undefined) — higher, 104%
- COC(=O)[C@]12CC[C@@H](C)[C@H](C)[C@@H]1C1=CC[C@@H]3[C@@]4(C)C(C=O)=C[C@@](C)(COC(C)=O)C4=CC[C@@]3(C)[C@]1(C)CC2 — lower, 24.8%

In the case of `CCCCCCCCCOc1c(OC)cc(C2CC(=O)Nc3c2c(C)nn3-c2nc3ccccc3[nH]2)cc1OC` (centres undefined), the growth is reported as -58.1% (active).
`O=C(/C=C/c1cccc(O)c1)c1cccc(-n2cc(-c3ccc4ccccc4c3)[nH]c2=O)c1` was tested, and the growth was 4.64% (active).
For `N#C/C(=C/C=C/c1cccc(Cl)c1)S(=O)c1ccccc1` (centres undefined), the growth was -44.9% (active).
